Screening data deposited in PubChem by Sanford-Burnham Center for Chemical Genomics.
This is one part of a sample in which hits are shown more often than they occur.
ER stress surv = ER stress cell death inhibition. CSM14.1 thapsigargin ER stress survival, ATP luminescence. relative survival (cellular ATP), % at 15 µg/mL (by protocol). actives 0.33% (n = 48,000). AID 1010;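 active = survival measured by cellular ATP above 50% at 15 µg/ml in the first screen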;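 also: cell death triggered by about 15 µM thapsigargin; ATP read 24 h after thapsigargin was added; plate controls were thapsigargin with DMSO for no effect and DMSO without thapsigargin for full effect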
* = called active by the depositor.

Results for CCOc1cc(C2Nc3ccccc3NC3=C2C(=O)CC(c2ccc(OC)cc2)C3)cc(Br)c1O (stereo not given) ?
ER stress surv: 64*

Results for CCn1c2ccccc2c2cc(CN3CCN(Cc4cc(OC)c(OC)cc4OC)CC3)ccc21 ?
ER stress surv: -6

What do the screens show for `COC(=O)C1C(=O)CC(C)(O)C(C(=O)OC)C1c1ccc(Br)cc1` (stereo not given)?
ER stress surv: 7

Results for COc1ccc(C2CC(=O)C3=C(C2)Nc2ccccc2NC3c2cc(OC)ccc2OC)cc1 (stereo not given) ?
ER stress surv: 1

What do the screens show for `COC(=O)c1nnn(-c2cc3nccnc3cc2F)c1C(=O)OC`?
ER stress surv: 7

How did Cc1cc(Cl)ccc1OCC(=O)Nc1ccccc1C(N)=O do in these assays?
ER stress surv: -4

How did CCc1cc2c(-c3ccccc3)cc(=O)oc2cc1OC(C)=O do in these assays?
ER stress surv: 7

What do the screens show for `COc1ccc(C2CC(=O)C3=C(C2)Nc2ccccc2NC3c2ccc(Cl)c([N+](=O)[O-])c2)cc1` (stereo not given)?
ER stress surv: 104*

How did COc1ccc(CCNC(=O)/C(=C/c2ccc(C(C)C)cc2)NC(=O)c2ccccc2)cc1OC do in these assays?
ER stress surv: 79*

Results for C(=N\Nc1ccc2ccccc2n1)/c1ccc(OCc2ccccc2)cc1 ?
ER stress surv: -5

How did CCCCCC(=C/c1ccccc1)/C=N/NC(N)=O do in these assays?
ER stress surv: 3

How did COc1ccc(C2CC(=O)C3=C(C2)Nc2ccccc2NC3c2ccc(C(F)(F)F)cc2)cc1 (stereo not given) do in these assays?
ER stress surv: 2

Results for O=C(N/N=C/c1ccc2c(c1)OCCO2)C(=O)Nc1ccc(F)cc1 ?
ER stress surv: 6

Results for Cc1ccc(C2CC(C(F)(F)F)n3ncc(C(=O)N(Cc4ccccc4)Cc4ccccc4)c3N2)cc1 (stereo not given) ?
ER stress surv: 4

How did O=C1CC(c2ccccc2)CC2=C1C(c1ccc(F)c(Br)c1)Nc1ccccc1N2 (stereo not given) do in these assays?
ER stress surv: 6

What do the screens show for `COc1ccc(-c2nc(-c3ccc(O)cc3)[nH]c2-c2ccc(OC)cc2)cc1`?
ER stress surv: -10

Results for COc1ccc(C2CC(=O)C3=C(C2)Nc2ccccc2NC3c2ccc(OCc3ccccc3)c(OC)c2)cc1OC (stereo not given) ?
ER stress surv: 125*

Results for Cc1cc([N+](=O)[O-])ccc1NC(=O)c1ccccc1C(=O)O ?
ER stress surv: 2

Results for COc1ccc(C2CC(=O)C3=C(C2)Nc2ccccc2NC3c2cccc3ccccc23)cc1OC (stereo not given) ?
ER stress surv: -1

Results for COc1cc(Br)c(C2C3=C(CC(C)(C)CC3=O)OC3=C2C(=O)CC(C)(C)C3)cc1OC ?
ER stress surv: 4

What do the screens show for `C=CCc1cc(/C=C2\C(=O)NC(=O)N(c3ccc(Cl)cc3)C2=O)cc(OC)c1O`?
ER stress surv: -1

What do the screens show for `COc1ccc(C2Nc3ccccc3NC3=C2C(=O)CC(c2ccccc2)C3)cc1Br` (stereo not given)?
ER stress surv: 29

How did CCCCSc1nc2ccc(NC(C)=O)cc2s1 do in these assays?
ER stress surv: 4

What do the screens show for `COc1ccc(CN2CCN(C(=O)c3ccccc3)CC2)c(OC)c1OC`?
ER stress surv: 1

How did COc1ccccc1OCCNC(=O)c1ccc(Oc2ccccc2)cc1 do in these assays?
ER stress surv: 52*

Results for CCC(=O)N1c2ccccc2NC2=C(C(=O)CC(C)(C)C2)C1c1ccc(N(CC)CC)cc1 (stereo not given) ?
ER stress surv: 53*

Results for COc1ccc(C2C3=C(CC(c4ccccc4)CC3=O)Nc3ccccc3N2C(=O)C(C)C)cc1OC (stereo not given) ?
ER stress surv: 2

What do the screens show for `CC1(C)OC2OC(C(=O)Nc3ccccc3)C3OC(C)(C)OC3C2O1` (stereo not given)?
ER stress surv: 1

What do the screens show for `CC(C)COc1ccc(C(=O)N/C(=C/c2ccccc2)C(=O)NCC(=O)OCc2ccccc2)cc1`?
ER stress surv: 80*

What do the screens show for `O=C1OC(c2ccc(Br)cc2)=N/C1=C\c1ccc(OC(=O)c2ccccc2F)cc1`?
ER stress surv: 8

How did COc1cc(C2Nc3ccccc3NC3=C2C(=O)CC(c2ccc(Cl)cc2)C3)cc(OC)c1OC (stereo not given) do in these assays?
ER stress surv: -1

Results for COc1ccc(C2CC(=O)C3=C(C2)Nc2ccccc2NC3c2cc(OC)c(OC)cc2Br)cc1 (stereo not given) ?
ER stress surv: 4

How did CCC(=O)N1c2ccccc2NC2=C(C(=O)CC(c3ccccc3)C2)C1c1cccnc1 (stereo not given) do in these assays?
ER stress surv: 3

What do the screens show for `COc1ccc(-c2nc(-c3cc(OC)c(OC)cc3OC)[nH]c2-c2ccc(OC)cc2)cc1`?
ER stress surv: 116*

Results for COc1ccc(C2CC(=O)C3=C(C2)Nc2ccccc2NC3c2ccc([N+](=O)[O-])cc2)cc1OC (stereo not given) ?
ER stress surv: -2

How did CCOc1cccc(C2Nc3ccccc3NC3=C2C(=O)CC(c2ccc(OC)cc2)C3)c1 (stereo not given) do in these assays?
ER stress surv: 106*

What do the screens show for `CCOc1cc(C2Nc3ccccc3NC3=C2C(=O)CC(c2ccc(OC)cc2)C3)ccc1OC(=O)C1CC1` (stereo not given)?
ER stress surv: 2

Results for CCOc1ccc(N/C=C(/C#N)c2nc(-c3cccc(OC)c3)cs2)cc1 ?
ER stress surv: 7

How did COc1ccc(CN2CCN(C(=O)c3ccc(-c4ccccc4)cc3)CC2)cc1OC do in these assays?
ER stress surv: -6

Results for COc1ccc(NC(=O)c2c(Cl)ccc(Cl)c2OC)c(OC)c1 ?
ER stress surv: 7

How did O=C(O)c1ccccc1SCCSc1ccccc1C(=O)O do in these assays?
ER stress surv: 11

Results for O=C1CC(c2ccccc2)CC2=C1C(c1cccc(Br)c1)Nc1ccccc1N2 (stereo not given) ?
ER stress surv: 88*

What do the screens show for `COc1cc(C(=O)N2CCN(Cc3ccccc3C(F)(F)F)CC2)cc(OC)c1OC`?
ER stress surv: 8

How did CCC(=O)N1c2ccccc2NC2=C(C(=O)CC(c3ccc(OC)cc3)C2)C1c1ccccc1 (stereo not given) do in these assays?
ER stress surv: -1

What do the screens show for `O=C(Nc1ccc(Cl)cc1)C(c1ccccc1)c1ccccc1`?
ER stress surv: 7

Results for COc1ccc(C2CC(=O)C3=C(C2)Nc2ccccc2NC3c2ccc(-c3ccccc3)cc2)cc1OC (stereo not given) ?
ER stress surv: 6

What do the screens show for `CCOC(=O)C1=C(C)N=c2s/c(=C\c3ccc(OCC)cc3)c(=O)n2C1c1ccccc1` (stereo not given)?
ER stress surv: 2

How did COc1cc(N/N=C(\C)c2ccc(I)cc2)ncn1 do in these assays?
ER stress surv: 6

What do the screens show for `O=C1NC(=O)C(=Cc2ccccc2OCc2ccc(Cl)cc2Cl)C(=O)N1`?
ER stress surv: -2

What do the screens show for `CCOc1ccc(C2Nc3ccccc3NC3=C2C(=O)CC(c2ccc(OC)cc2)C3)cc1OC` (stereo not given)?
ER stress surv: 5

Results for COc1cc(C=O)cc(Br)c1OCCOc1ccc(C)c(C)c1 ?
ER stress surv: 9

What do the screens show for `CC1=NN(c2ccc(S(N)(=O)=O)cc2)C(=O)/C1=C\c1ccccc1OCc1ccccc1`?
ER stress surv: 19

How did COc1cc(NC(=O)COc2ccc(C)cc2C)ccc1NC(=O)c1ccco1 do in these assays?
ER stress surv: 2

How did CCOc1cc(C2Nc3ccccc3NC3=C2C(=O)CC(c2ccc(OC)cc2)C3)cc(Cl)c1O (stereo not given) do in these assays?
ER stress surv: 112*

How did CCN(CC)CCCOc1ccc(Cl)cc1C do in these assays?
ER stress surv: -3

How did COc1ccc(C(=O)N2CCN(Cc3cccc(C)c3)CC2)cc1OC do in these assays?
ER stress surv: 2
